Test results taken from paper PMC12136788.
Numbering of substitutions follows the chain as printed. Whole data set: some 24,000 sequences, median “enrichment r” near 0.99, cut for the highest 2% near 3.7. Only a selection was taken, and the highest values are over-represented in it overall.

T1: UNK ZnF1-3 (human, UniProt Q9C0B0 31-174)
T1 sequence: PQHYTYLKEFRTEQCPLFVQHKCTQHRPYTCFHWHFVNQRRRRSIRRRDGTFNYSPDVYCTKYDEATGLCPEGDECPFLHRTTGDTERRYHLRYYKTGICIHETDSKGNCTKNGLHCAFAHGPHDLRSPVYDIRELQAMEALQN

B1: 103221519_103221723_537_3pUTR_ENSMUSG00000041781_ENSMUST00000047357|mouse|control|control (ssRNA)
RNA: GGGAGUUCUACAGUCCGACGAUCCAAUCUGAGAGAACUUCAGCUGCUGUAUUUUGUCAAAGGCUGCAUCCACAUCAUCCAAUGUAAAGAGGGUAAAAUCUUCUGUAUUGUGUCGAGACUGAUAGAGGUCGUACAUGAACAUCUCAACAGAGGAUUGAGCAUCA
B2: chr4:25749455:25749456:-_ENSG00000091490_ENST00000264868|hu_hu|hu_hu_hu_mus_False|8_108 (ssRNA)
RNA: GGGAGUUCUACAGUCCGACGAUCGCAAGCACUAGGAUAGAAAAAUCCACAGGGGGAAAAAAUGUAAACCAAUGUACAAUGUUAUCGCCUUCCCUGUGUGUGGAGUGUUUGUCUCAAGGCUCCUUCUUGCCUUAUAAUUUGGGACAACAGAGGAUUGAGCAUCA
B3: chr11:46405157:46405158:+_ENSG00000110492_ENST00000395566|hu_hu|hu_hu_hu_mus_False|78_78 (ssRNA)
RNA: GGGAGUUCUACAGUCCGACGAUCCCCUCCCCACUUUGGGCACUUGGUGUGGGCGUGAAGGCAGGGCCGUGAUUGACAGAGCUGACAGGAAGACAAAAGGCACUGGUGGGUUAUAUCUUGGGCCUGUGGGAGAGGAGGGCUCCGCAACAGAGGAUUGAGCAUCA
B4: 52873384_52873592_4094_CDS_ENSMUSG00000035247_ENSMUST00000042052|mouse|control|control (ssRNA)
RNA: GGGAGUUCUACAGUCCGACGAUCCACCAGGCGCCUCUGCCUUCUAAGAUUAGCUUCUGCUUCUUUAGCUGCUUUCCCUAGUUGGUCUUCGCACACGCCAUUCACAGUGCCAUAGAGUUCAAAGCCGGAGAGCGAGAGGUAGUGCAACAGAGGAUUGAGCAUCA
B5: chr1:183098298:183098299:+_ENSMUSG00000062169_ENSMUST00000134115|mus_hu|FALSE|FALSE (ssRNA)
RNA: GGGAGUUCUACAGUCCGACGAUCUAUAAACAUGGCACCUUUCUGAUUUGCUUAGCCUCAGCAAGCCUGAUGUACUGUAAACUGACAGCCCAAAGGCUCUCUCAACUGCAUGAGUCACUGUUUUGGUUACUAAGAAUAUCUGAACAACAGAGGAUUGAGCAUCA
B6: chr13:112505112:112505113:+_ENSMUSG00000032727_ENSMUST00000109272|mus_mus|FALSE|FALSE (ssRNA)
RNA: GGGAGUUCUACAGUCCGACGAUCCAUAAAGGAUUCGGGGACAGCAAUGCCCAUCUUCAAUCUCUUUGCUGGUCUUUCGGAUUCUUCGCUGCACAUGGGGUUUAACUCUGAGUGAUAAAAUCCAGUCUCAAAUAAAUUAAAACACAACAGAGGAUUGAGCAUCA
B7: chr7:149838072:149838073:-_ENSMUSG00000048583_ENSMUST00000000033|mus_hu|motif|central (ssRNA)
RNA: GGGAGUUCUACAGUCCGACGAUCUCACUGCCCCCCUGUUACAUGGGGGGGGGGUUUAAUUUGGUUUCUGAGCGCAUAAAGCGGAGGAGGGGUAAAAAAAAAACAAAAAAAAAAAAAAAAGGAAAAAUGCCCCAAGAAACAAAGCAACAGAGGAUUGAGCAUCA
B8: chr7:149838072:149838073:-_ENSMUSG00000048583_ENSMUST00000000033|mus_hu|FALSE|FALSE (ssRNA)
RNA: B7 RNA with G82U, G83A
B9: 19964410_19964530_1467_3pUTR_ENSMUSG00000020152_ENSMUST00000000137|mouse|control|control (ssRNA)
RNA: GGGAGUUCUACAGUCCGACGAUCUCUAAAUGCCUACAAAGAAAGAAACAGAGCAGCAGCAACCCCUUGCCCUGGUAAUGUCUGCAAAGAUUUGGUAGCCUUAAACAACCAGAUUUACCCAUAUUAACAAGAAUUUAGCAAUGCCAACAGAGGAUUGAGCAUCA
B10: chr8:4269914:4269915:-_ENSMUSG00000002949_ENSMUST00000149827|mus_mus|motif|central (ssRNA)
RNA: GGGAGUUCUACAGUCCGACGAUCCUUCUUGGCCUCAUCUCGGAACUUUUUUAUACUUUCUUUCAUCUCUUUGUUUUUGGCGGAUUCUUGUUUGAUGUUAUCUAGCAAGCCUGACAAAAACCCUUUUCUGCUCCCAGAAGAAUACAACAGAGGAUUGAGCAUCA
B11: 19721883_19722003_1295_CDS_ENSMUSG00000050428_ENSMUST00000053109|mouse|control|control (ssRNA)
RNA: GGGAGUUCUACAGUCCGACGAUCAGGGCUCACUGUCAGGCACACAGUCUCUUCCUUCACGUUCUUGGUGCCAUCUUUGCCAAAGAAGAUGCACGCAUCCACUACACCUGUUACCACCACAUCUACAUGGAAUCCUGAUGCACCCAACAGAGGAUUGAGCAUCA
B12: chr18:56819859:56819860:+_ENSG00000166562_ENST00000588875|hu_mus|hu_hu_hu_mus_True|18_38 (ssRNA)
RNA: GGGAGUUCUACAGUCCGACGAUCAACCUUGAUUACUCUGUGAACUAUCGGAAUGUCUCUUCCUUCAACCUUAAAAACAACUAUUUCACCAGCUCUGAUUGGGUCUUCCCGGAAAUUUGUGAGGAACAGCAGAUCUCCUCUGUGCAACAGAGGAUUGAGCAUCA
B13: chr6:128323885:128323886:+_ENSMUSG00000001517_ENSMUST00000073316|mus_mus|motif|central (ssRNA)
RNA: GGGAGUUCUACAGUCCGACGAUCAGGGUCCUCCUCCAGGCCAGGGAAACUGAUGUCUAGAAGGAUCUUGCUGAGGCGGUCAUUCAUUGUGUCCAGGACAAGGCCUUCUGUGAGAGAACGGUUGGCUGAAAGGCUGGGAAUCUGCAACAGAGGAUUGAGCAUCA
B14: chr12:48459454:48459455:-_ENSG00000079387_ENST00000551330|hu_mus|motif|central (ssRNA)
RNA: GGGAGUUCUACAGUCCGACGAUCUGCUUUCUGCUCUUCAAUCCGGCGCAAUCUUUCCCGAGCUCGAGAGUCAUAAACGCGGGUUAAUUCUUUGAUCCAUAGCUCUGCCUGGAAGAACGUAGGGCUGGAAGCUGGAGUCUGAGACAACAGAGGAUUGAGCAUCA
B15: 55347689_55347809_2221_3pUTR_ENSMUSG00000021488_ENSMUST00000099490|mouse|control|control (ssRNA)
RNA: GGGAGUUCUACAGUCCGACGAUCACUCAGCAGUUUCAGGCUCCAUUGUCUUGGUAGAACCCAUUAAAUGGUCUGCAUGGGAAUUAGUAAUGAGGGAUUUCUGUUUCUCUUUUAUCCUGUUUGUGACAGGAUAUCUAGAAUACUCAACAGAGGAUUGAGCAUCA
B16: chr3:122152592:122152593:-_ENSG00000114030_ENST00000344337|hu_mus|motif|central (ssRNA)
RNA: GGGAGUUCUACAGUCCGACGAUCAUUUGUGAUGGCCCAAGCAGCUUCCUUCCUUGUCCGGAACUCUGCUGUUUGCAAUAUACGGAUAAGAGCUGGGAACAUGUUAGCAUCUAUCACAGUCUGGAUCUGUGCCCUAUUUCCAGCCAACAGAGGAUUGAGCAUCA
B17: chr17:60770872:60770873:+_ENSG00000011028_ENST00000303375|hu_hu|hu_hu_hu_mus_True|28_68 (ssRNA)
RNA: GGGAGUUCUACAGUCCGACGAUCUCUUUAAAAAAAAAAAAAAAAAGACAAACAAUAAUAGCACAUUAUUUAAAAAAAGAACUACAAUAGAGGGUCCGCUUUGAGUUGUCCAUGUUCUCGUCCUGCACUGGGACACGGGGACUGCAACAGAGGAUUGAGCAUCA
B18: chr17:60770872:60770873:+_ENSG00000011028_ENST00000303375|hu_hu|hu_hu_hu_mus_True|18_68 (ssRNA)
RNA: GGGAGUUCUACAGUCCGACGAUCUCUUUAAAAAAAAAAAAAAAAAGACAAACAAUAAUAGCACAUUAUUUAAAAAAAGAACUACAAUAGAGGGUCCGCUUUGAGUUUUUGUUCACAACAUUGUCCCCUGGGACACGGGGACUGCAACAGAGGAUUGAGCAUCA
B19: chr17:60770872:60770873:+_ENSG00000011028_ENST00000303375|hu_hu|hu_hu_hu_mus_True|1_38 (ssRNA)
RNA: GGGAGUUCUACAGUCCGACGAUCUCUUUAAAAAAAAAAAAAAAAAGACAAACAAUAAUAGCACAUUUCGAGAAUCAAGAACUACAAUAGAGGGUCCAUGUCUUCGAUUUGUUCACAUCGUCCUGCACUGGGACACGACCAGGACAACAGAGGAUUGAGCAUCA
B20: chr17:60770872:60770873:+_ENSG00000011028_ENST00000303375|hu_hu|hu_hu_hu_mus_True|1_68 (ssRNA)
RNA: GGGAGUUCUACAGUCCGACGAUCUCUUUAAAAAAAAAAAAAAAAAGACAAACAAUAAUAGCACAUUAUUUAAAAAAAGAACUACAAUAGAGGGUCCGCUUUGAGUUUUUGUUCACAUCGUCCUGCACUGGGACACGACCAGGACAACAGAGGAUUGAGCAUCA
B21: chr17:60770872:60770873:+_ENSG00000011028_ENST00000303375|hu_hu|hu_hu_hu_mus_True|68_68 (ssRNA)
RNA: B18 RNA with A117U, A119G, U121C, G122C, C124G, C126A
B22: chr17:60770872:60770873:+_ENSG00000011028_ENST00000303375|hu_hu|hu_hu_hu_mus_True|1_18 (ssRNA)
RNA: GGGAGUUCUACAGUCCGACGAUCUCUUUAAAAAAAAAAAAAAAAAGACAAACAAUAAUAGCACAUUUCGAGAAUCAAGAACUACAAUAGAGGGUCCGCUUUGAGUUUUUGUUCACAACAUUGUCCCCUGGGACACGACCAGGACAACAGAGGAUUGAGCAUCA
B23: chr17:60770872:60770873:+_ENSG00000011028_ENST00000303375|hu_hu|hu_hu_hu_mus_True|58_68 (ssRNA)
RNA: B18 RNA with A77U, G78C, A86G, A117U, A119G, U121C, G122C, C124G, C126A

These binders were tested against T1, UNK ZnF1-3 (assay: nsRBNS (natural sequence RNA bind-n-seq); RBNS binding buffer (assumed for nsRBNS): 25 mM Tris pH 7.5, 150 mM KCl, 3 mM MgCl2, 0.01% Triton X-100, 500 ug/ml BSA, 20 U/ml SUPERase-In, 4 C; UNK is unkempt and MSI1 is Musashi-1; names of the RNAs are library labels; protein concentration not given here; high values mean tight binding).
With B1 the binding signal was 1.57 enrichment R. With B2 the binding signal was 0.93 enrichment R. Work on B3 yielded a binding signal of 2.23 enrichment R. Work on B4 yielded a binding signal of 1.03 enrichment R. Work on B5 yielded a binding signal of 0.858 enrichment R. Work on B6 yielded a binding signal of 1.01 enrichment R. In the case of B7, the binding signal is reported as 22.9 enrichment R. For B8, the binding signal was 12.2 enrichment R. B9 showed a binding signal of 1.74 enrichment R. B10 showed a binding signal of 0.472 enrichment R. In the case of B11, the binding signal is reported as 1.01 enrichment R. B12 gave a binding signal of 0.803 enrichment R. With B13 the binding signal was 1.01 enrichment R. For B14, the binding signal was 1.03 enrichment R. In the case of B15, the binding signal is reported as 0.567 enrichment R. For B16, the binding signal was 0.808 enrichment R. B17 gave a binding signal of 4.92 enrichment R. For B18, the binding signal was 4.47 enrichment R. With B19 the binding signal was 2.39 enrichment R. In the case of B20, the binding signal is reported as 3.57 enrichment R. In the case of B21, the binding signal is reported as 4.87 enrichment R. With B22 the binding signal was 3.43 enrichment R. With B23 the binding signal was 4.95 enrichment R.
